The nature of assay [1]: ATG_NFI_CIS: Attagene CIS-FACTORIAL HepG2 Assay for human Nuclear Factor I (NFI) (AID 2282989). The settings on record: HepG2 cis-regulatory reporter, NFI response element transcription; actives raise or lower the signal. The method in brief:
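Read-out: reporter mRNA via RT-PCR plus capillary electrophoresis with fluorescence detection. Transiently transfected HepG2 (endogenous TF activity on cis promoters), 24 h compound exposure; gain or loss of signal fitted against DMSO.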

Assay [2] addresses Myc proto-oncogene protein (Homo sapiens) (UniProt P01106). Briefly: ATG_Myc_CIS: Attagene CIS-FACTORIAL HepG2 Assay for human Myelocytomatosis (Myc) Proto-Oncogene Transcription Factor (AID 2282990). The settings on record: HepG2, Attagene cis-reporter transcription factor activity; actives raise or lower the signal. Put shortly:
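Cells of the HepG2 human liver line bear multiple cis-driven reporter transcription units. Reporter mRNA after 24 h exposure is reverse-transcribed, amplified, labelled and resolved by capillary electrophoresis, with gain- or loss-of-signal fitting relative to DMSO.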

A short description of assay [3]: ATG_NF_kB_CIS: Attagene CIS-FACTORIAL HepG2 Assay for human Nuclear Factor Kappa B (NF-kB) (AID 2282991). The settings on record: HepG2 Attagene cis-factorial NF-kB reporter mRNA; actives raise or lower the signal. Put shortly: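 Multiplexed cis-reporter assay in transiently transfected HepG2. 24 h treatment; RNA isolated, RT-PCR, labelled fragments resolved by CE. DMSO baseline.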

Assay [4] can be described thus: ATG_NRF2_ARE_CIS: Attagene CIS-FACTORIAL HepG2 Assay for human Nuclear Factor Erythroid 2 Related Factor 2 (NFR2) response to Antioxidant Response Elements (ARE) (AID 2282992).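 On AC50: reporter mRNA level measured by RT-PCR and capillary electrophoresis fluorescence.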 The settings on record: HepG2 Attagene ARE/NRF2 reporter, transcription factor activity; actives raise or lower the signal. Put shortly:
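Multiplexed reporter mRNA profiling in HepG2 after a 24 h chemical exposure. Curves fitted in both directions relative to DMSO negative control.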

Assay [5] addresses Cellular tumor antigen p53 (Homo sapiens) (UniProt P04637). In words: ATG_p53_CIS: Attagene CIS-FACTORIAL HepG2 Assay for human p53 Transcription Factor (AID 2282994). The settings on record: HepG2 p53 cis-element reporter, Attagene mRNA; actives raise or lower the signal. The method in brief: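 Multiplexed reporter mRNA assay in human HepG2 liver cells; cis-regulated units report endogenous factor activity. Values come from bidirectional curve fitting against DMSO negative control after 24 h treatment.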

In assay [6] the target is human Peroxisome Proliferator-activated Receptor alpha (PPARa), PPARA (gene 5465) (UniProt Q07869). Briefly: ATG_PPARa_TRANS: Attagene TRANS-FACTORIAL HepG2 Assay for human Peroxisome Proliferator-activated Receptor alpha (PPARa) (AID 2283001; active means hit-call score of the fitted dose curve at least 0.9, where 1 is the maximum). The method in brief: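 Read-out is fluorescence of reporter cDNA fragments resolved by capillary electrophoresis after RT-PCR. Human HepG2 liver cells carried transfected PPARa-Gal4 chimera and GAL4-UAS reporter units, treated 24 h; activity scored as increase over DMSO.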

Assay [7] addresses human Peroxisome Proliferator-activated Receptor delta (PPARd), PPARD (gene 5467) (UniProt Q03181). Briefly: ATG_PPARd_TRANS: Attagene TRANS-FACTORIAL HepG2 Assay for human Peroxisome Proliferator-activated Receptor delta (PPARd) (AID 2283002; active means hit-call score of the fitted dose curve at least 0.9, where 1 is the maximum). The method in brief:
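Cell-based TRANS reporter: HepG2, transient MRTU transfection, 24 h exposure. Readout = reporter mRNA (RT-PCR/CE, 6-FAM). Gain-of-signal fit vs DMSO control.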

The target of assay [8] is Peroxisome proliferator-activated receptor gamma (Homo sapiens) (UniProt P37231). Briefly: ATG_PPARg_TRANS: Attagene TRANS-FACTORIAL HepG2 Assay for human Peroxisome Proliferator-activated Receptor-gamma (PPARg) (AID 2283007; active means hit-call score of the fitted dose curve at least 0.9, where 1 is the maximum). The method in brief:
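Human hepatoma HepG2, transient MRTU transfection, 24 h treatment. mRNA reporter signal by RT-PCR plus capillary electrophoresis, fluorescence detection; fitted for increase over DMSO negative control.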

Assay [9] has as its target human Retinoic Acid Receptor gamma (RARg), RARG (gene 5916) (UniProt P13631). In words: ATG_RARg_TRANS: Attagene TRANS-FACTORIAL HepG2 Assay for human Retinoic Acid Receptor gamma (RARg) (AID 2283009; active means hit-call score of the fitted dose curve at least 0.9, where 1 is the maximum). The method in brief:
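Transient transfection of HepG2 with multi-reporter constructs, then 24 h chemical treatment. Total RNA isolated, reverse-transcribed, PCR-amplified, fluorescently labelled and resolved by capillary electrophoresis; activity scored as mRNA induction versus DMSO.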

The nature of assay [10]: ATG_Oct_MLP_CIS: Attagene CIS-FACTORIAL HepG2 Assay for human Octamer-Binding Transcription Factor (Oct) (AID 2282993). The settings on record: HepG2 Attagene cis-factorial Oct reporter, mRNA; actives raise or lower the signal. Put shortly:
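Read-out: reporter mRNA via RT-PCR plus capillary electrophoresis of 6-FAM-labelled fragments. Transiently transfected HepG2, 24 h exposure, endogenous TF activity on cis elements. Gain or loss of signal fitted relative to DMSO.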

Assay [11] has as its target human Retinoic Acid Receptor beta (RARb), RARB (gene 5915) (UniProt P10826). In words: ATG_RARb_TRANS: Attagene TRANS-FACTORIAL HepG2 Assay for human Retinoic Acid Receptor beta (AID 2283004; active means hit-call score of the fitted dose curve at least 0.9, where 1 is the maximum). Put shortly: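 HepG2, transient MRTU transfection, NR–Gal4 chimera, 24 h treatment; RT-PCR plus CE fluorescence detection of reporter mRNA; gain of signal vs DMSO.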
Assay [12] concerns the target Nuclear receptor subfamily 1 group I member 2 (Homo sapiens) (UniProt O75469). In words: ATG_PXR_TRANS: Attagene TRANS-FACTORIAL HepG2 Assay for human Pregnane X Receptor (PXR) (AID 2283008; active means hit-call score of the fitted dose curve at least 0.9, where 1 is the maximum). The method in brief: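 Measures mRNA induction of a GAL4-UAS-driven reporter in human HepG2 cells transiently expressing PXR fused to Gal4, following 24 h treatment. DMSO served as negative control and baseline.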

The target of assay [13] is human RAR-related Orphan Receptor beta (RORb), RORB (gene 6096) (UniProt Q92753). In words: ATG_RORb_TRANS: Attagene TRANS-FACTORIAL HepG2 Assay for human RAR-related Orphan Receptor beta (RORb) (AID 2283010; active means hit-call score of the fitted dose curve at least 0.9, where 1 is the maximum). Put shortly:
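Readout is reporter-gene mRNA induction, detected as fluorescence after RT-PCR and capillary electrophoresis, fitted for gain of signal against DMSO controls. Transiently transfected HepG2 liver cells carrying GAL4-UAS reporter constructs were treated for 24 hours.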

Assay [14] in a line: BSK_3C_TissueFactor: BioMAP Diversity Plus: 3C Assay for Tissue Factor Biomarker Activity (AID 2282997). The settings on record: BioMAP 3C HUVEC, tissue factor biomarker readout; actives raise or lower the signal. Put shortly:
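Values derive from bidirectional curve fitting against DMSO of Tissue Factor ELISA signals, taken 24 h after dosing primary human umbilical vein endothelial cells.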

Assay [15] in a line: BSK_3C_uPAR: BioMAP Diversity Plus: 3C Assay for Urokinase-type plasminogen activator receptor (uPAR) Biomarker Activity (AID 2282998). The settings on record: BioMAP 3C HUVEC, uPAR biomarker ELISA; actives raise or lower the signal. Put shortly: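 HUVEC primary cells; 24 h post-dose; uPAR by ELISA; gain or loss of signal fitted bidirectionally vs DMSO baseline.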
On the technique in general: ELISA stands for enzyme-linked immunosorbent assay.

Assay [16] can be described thus: BSK_3C_VCAM1: BioMAP Diversity Plus: 3C Assay for Vascular cell adhesion molecule 1 (VCAM1) Biomarker Activity (AID 2282999). The settings on record: BioMAP 3C HUVEC, VCAM1 ELISA, cytokine-stimulated; actives raise or lower the signal. Put shortly:
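Endothelial cells from human umbilical vein are treated with test chemical. At 24 h, VCAM-1 is measured by ELISA, and responses in either direction are fitted relative to DMSO.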

A short description of assay [17]: BSK_4H_Eotaxin3: BioMAP Diversity Plus: 4H Assay for Eotaxin 3 Biomarker Activity (AID 2283000). The settings on record: primary human endothelial cells (HUVEC); actives raise or lower the signal. The method in brief: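 Endothelial primary cells (human umbilical vein) exposed to compound for 24 h. ELISA detection of Eotaxin-3.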
Read-out in assay [18]: Intercellular Adhesion Molecule 1 (ICAM1), ICAM1 (gene 3383)
Briefly: BSK_3C_ICAM1: BioMAP Diversity Plus: 3C Assay for Intercellular Adhesion Molecule 1 (ICAM1) Biomarker Activity (AID 2283003). The settings on record: primary human endothelial cells (HUVEC); actives raise or lower the signal. The method in brief:
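ICAM-1 levels measured by ELISA after HUVEC cultures in the 3C system had been dosed for 24 h. Gain or loss of signal relative to DMSO was fitted in both directions.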

The nature of assay [19]: BSK_3C_Proliferation: Cell Proliferation Assessment in the BioMAP Diversity Plus: 3C Assay (AID 2283006).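 Further: potency may reflect either rise or fall in cell number versus DMSO.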 The settings on record: primary human endothelial cells (HUVEC). The method in brief: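 Read-out is total protein by SRB absorbance at 560 nm, taken as a proxy for relative cell number. Primary human umbilical vein endothelium cultured below confluence was dosed for 48 h, TCA-fixed and SRB-stained; curves were fitted bidirectionally versus DMSO.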

Assay [20] has as its target Retinoic acid receptor alpha (Homo sapiens) (UniProt P10276). Briefly: ATG_RARa_TRANS: Attagene TRANS-FACTORIAL HepG2 Assay for human Retinoic Acid Receptor alpha (RARa) (AID 2283005; active means hit-call score of the fitted dose curve at least 0.9, where 1 is the maximum). The method in brief: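 Reporter transcripts, measured by RT-PCR with fluorescent labeling and capillary electrophoresis after 24 h dosing, reflect activity of an exogenous human RARa–GAL4 fusion in transiently transfected HepG2. Fitted for increase relative to DMSO.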

Inconclusive results are not listed. The source made the active and inactive calls. How the source made its calls, unless noted: active means hit-call score of the fitted dose curve at least 0.9, where 1 is the maximum; inactive means score below 0.9.

Sequence of Peroxisome proliferator-activated receptor gamma (Homo sapiens) (P37231 whole entry, looked up): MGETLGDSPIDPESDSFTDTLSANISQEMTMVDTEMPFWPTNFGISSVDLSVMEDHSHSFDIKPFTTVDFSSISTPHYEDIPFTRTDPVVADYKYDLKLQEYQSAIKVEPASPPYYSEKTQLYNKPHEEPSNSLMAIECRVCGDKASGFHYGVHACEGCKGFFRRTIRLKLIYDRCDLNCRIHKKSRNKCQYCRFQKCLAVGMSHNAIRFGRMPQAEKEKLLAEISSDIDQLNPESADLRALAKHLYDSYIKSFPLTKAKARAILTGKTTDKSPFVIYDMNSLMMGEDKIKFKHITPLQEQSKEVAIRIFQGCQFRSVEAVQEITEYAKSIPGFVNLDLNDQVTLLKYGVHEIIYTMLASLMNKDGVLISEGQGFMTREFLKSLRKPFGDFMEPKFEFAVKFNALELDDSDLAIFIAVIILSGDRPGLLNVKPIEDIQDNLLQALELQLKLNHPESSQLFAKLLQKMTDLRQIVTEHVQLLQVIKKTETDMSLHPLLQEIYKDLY
Sequence of human Retinoic Acid Receptor beta (RARb), RARB (gene 5915) (P10826 whole entry, looked up, the tested form may be a part): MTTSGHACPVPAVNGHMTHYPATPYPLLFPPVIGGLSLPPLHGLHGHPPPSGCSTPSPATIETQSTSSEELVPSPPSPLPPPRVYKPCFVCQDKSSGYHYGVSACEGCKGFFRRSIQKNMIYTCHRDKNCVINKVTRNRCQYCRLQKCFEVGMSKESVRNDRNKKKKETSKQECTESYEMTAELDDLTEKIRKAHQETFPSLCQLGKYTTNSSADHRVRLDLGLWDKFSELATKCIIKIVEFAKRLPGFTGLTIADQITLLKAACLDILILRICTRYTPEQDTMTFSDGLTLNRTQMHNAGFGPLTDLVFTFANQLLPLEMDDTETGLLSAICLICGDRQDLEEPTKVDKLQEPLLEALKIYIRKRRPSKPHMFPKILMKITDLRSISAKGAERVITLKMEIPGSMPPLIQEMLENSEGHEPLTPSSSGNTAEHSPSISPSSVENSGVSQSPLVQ
Sequence of Nuclear receptor subfamily 1 group I member 2 (Homo sapiens) (O75469 whole entry, looked up, the tested form may be a part): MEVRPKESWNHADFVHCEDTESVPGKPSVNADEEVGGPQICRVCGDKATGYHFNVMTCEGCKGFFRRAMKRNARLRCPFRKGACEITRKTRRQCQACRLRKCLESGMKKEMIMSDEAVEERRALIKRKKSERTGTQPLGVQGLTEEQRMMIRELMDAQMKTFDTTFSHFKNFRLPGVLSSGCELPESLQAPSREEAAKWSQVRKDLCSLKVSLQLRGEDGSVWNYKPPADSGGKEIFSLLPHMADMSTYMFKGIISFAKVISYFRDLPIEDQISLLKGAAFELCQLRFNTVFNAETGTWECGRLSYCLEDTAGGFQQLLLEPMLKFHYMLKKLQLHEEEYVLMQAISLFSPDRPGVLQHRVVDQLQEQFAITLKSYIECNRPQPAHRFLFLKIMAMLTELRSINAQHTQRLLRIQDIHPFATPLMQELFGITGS
Sequence of Myc proto-oncogene protein (Homo sapiens) (P01106 whole entry, looked up): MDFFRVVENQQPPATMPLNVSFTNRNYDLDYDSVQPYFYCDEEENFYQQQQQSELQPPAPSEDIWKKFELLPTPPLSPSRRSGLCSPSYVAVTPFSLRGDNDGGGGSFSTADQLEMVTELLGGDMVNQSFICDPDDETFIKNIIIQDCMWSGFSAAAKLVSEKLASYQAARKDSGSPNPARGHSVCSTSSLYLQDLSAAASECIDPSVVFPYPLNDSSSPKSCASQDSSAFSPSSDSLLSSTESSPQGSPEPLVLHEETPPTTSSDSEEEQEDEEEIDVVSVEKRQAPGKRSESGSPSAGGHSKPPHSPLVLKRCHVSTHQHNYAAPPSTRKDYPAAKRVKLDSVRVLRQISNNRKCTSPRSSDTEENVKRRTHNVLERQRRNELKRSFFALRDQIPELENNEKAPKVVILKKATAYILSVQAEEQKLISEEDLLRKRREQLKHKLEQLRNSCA
Sequence of human Peroxisome Proliferator-activated Receptor delta (PPARd), PPARD (gene 5467) (Q03181 whole entry, looked up): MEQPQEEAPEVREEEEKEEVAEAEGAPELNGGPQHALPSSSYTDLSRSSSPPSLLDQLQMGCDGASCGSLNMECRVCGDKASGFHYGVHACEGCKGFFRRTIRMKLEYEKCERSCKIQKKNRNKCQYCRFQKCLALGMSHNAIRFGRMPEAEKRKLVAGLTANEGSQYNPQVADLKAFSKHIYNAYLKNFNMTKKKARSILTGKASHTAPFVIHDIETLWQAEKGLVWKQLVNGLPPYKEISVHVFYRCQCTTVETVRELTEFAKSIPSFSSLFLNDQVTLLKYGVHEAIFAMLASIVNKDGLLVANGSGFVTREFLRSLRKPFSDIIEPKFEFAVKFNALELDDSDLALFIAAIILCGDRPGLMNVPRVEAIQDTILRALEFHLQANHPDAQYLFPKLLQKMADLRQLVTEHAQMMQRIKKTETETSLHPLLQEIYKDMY
Sequence of human Peroxisome Proliferator-activated Receptor alpha (PPARa), PPARA (gene 5465) (Q07869 whole entry, looked up, the tested form may be a part): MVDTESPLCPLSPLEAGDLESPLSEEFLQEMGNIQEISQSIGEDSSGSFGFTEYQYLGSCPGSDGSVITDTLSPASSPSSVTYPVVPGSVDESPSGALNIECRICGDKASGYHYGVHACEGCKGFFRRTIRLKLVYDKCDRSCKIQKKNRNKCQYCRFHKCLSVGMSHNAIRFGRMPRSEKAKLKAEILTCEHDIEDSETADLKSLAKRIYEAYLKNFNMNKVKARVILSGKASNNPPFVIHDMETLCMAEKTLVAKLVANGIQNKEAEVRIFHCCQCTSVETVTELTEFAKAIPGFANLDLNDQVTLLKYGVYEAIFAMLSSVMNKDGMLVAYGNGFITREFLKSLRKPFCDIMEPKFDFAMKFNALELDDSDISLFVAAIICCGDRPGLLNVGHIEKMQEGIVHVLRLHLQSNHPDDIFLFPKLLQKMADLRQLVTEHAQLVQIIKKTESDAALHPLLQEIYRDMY
Sequence of Cellular tumor antigen p53 (Homo sapiens) (P04637 whole entry, looked up): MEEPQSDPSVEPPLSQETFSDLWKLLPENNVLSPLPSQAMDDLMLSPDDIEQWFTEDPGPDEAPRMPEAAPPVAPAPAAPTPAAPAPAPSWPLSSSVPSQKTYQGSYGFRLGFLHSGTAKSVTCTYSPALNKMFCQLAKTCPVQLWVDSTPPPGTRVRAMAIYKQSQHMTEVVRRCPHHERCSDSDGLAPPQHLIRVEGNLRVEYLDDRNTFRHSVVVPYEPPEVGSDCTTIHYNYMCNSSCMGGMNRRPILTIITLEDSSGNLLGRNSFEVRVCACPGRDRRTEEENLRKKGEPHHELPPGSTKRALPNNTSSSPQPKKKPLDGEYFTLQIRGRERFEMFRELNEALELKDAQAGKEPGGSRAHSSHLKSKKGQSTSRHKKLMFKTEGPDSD
Sequence of human Retinoic Acid Receptor gamma (RARg), RARG (gene 5916) (P13631 whole entry, looked up): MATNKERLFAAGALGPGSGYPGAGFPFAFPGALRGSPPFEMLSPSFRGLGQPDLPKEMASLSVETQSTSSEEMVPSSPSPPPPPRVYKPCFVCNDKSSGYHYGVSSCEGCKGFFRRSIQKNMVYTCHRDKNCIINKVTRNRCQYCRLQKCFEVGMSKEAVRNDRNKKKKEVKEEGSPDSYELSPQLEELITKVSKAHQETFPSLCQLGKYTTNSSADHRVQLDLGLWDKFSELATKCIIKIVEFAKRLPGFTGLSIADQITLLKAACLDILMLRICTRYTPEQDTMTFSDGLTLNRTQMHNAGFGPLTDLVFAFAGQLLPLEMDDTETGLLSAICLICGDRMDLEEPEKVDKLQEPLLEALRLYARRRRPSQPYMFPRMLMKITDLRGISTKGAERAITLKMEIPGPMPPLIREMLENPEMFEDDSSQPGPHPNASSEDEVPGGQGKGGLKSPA
Sequence of human RAR-related Orphan Receptor beta (RORb), RORB (gene 6096) (Q92753 whole entry, looked up, the tested form may be a part): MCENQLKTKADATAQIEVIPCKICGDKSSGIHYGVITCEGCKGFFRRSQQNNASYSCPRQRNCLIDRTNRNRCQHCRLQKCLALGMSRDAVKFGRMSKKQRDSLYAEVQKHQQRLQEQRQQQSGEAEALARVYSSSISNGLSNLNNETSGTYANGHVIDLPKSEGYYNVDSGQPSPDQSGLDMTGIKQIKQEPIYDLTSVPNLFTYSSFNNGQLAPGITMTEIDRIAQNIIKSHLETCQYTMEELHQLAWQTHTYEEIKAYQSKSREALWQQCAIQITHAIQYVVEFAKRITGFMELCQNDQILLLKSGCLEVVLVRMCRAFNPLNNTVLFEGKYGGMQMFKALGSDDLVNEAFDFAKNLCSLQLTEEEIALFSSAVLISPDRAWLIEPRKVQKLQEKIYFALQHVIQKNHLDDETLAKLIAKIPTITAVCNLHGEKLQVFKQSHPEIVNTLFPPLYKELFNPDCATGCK
Sequence of Retinoic acid receptor alpha (Homo sapiens) (P10276 whole entry, looked up, the tested form may be a part): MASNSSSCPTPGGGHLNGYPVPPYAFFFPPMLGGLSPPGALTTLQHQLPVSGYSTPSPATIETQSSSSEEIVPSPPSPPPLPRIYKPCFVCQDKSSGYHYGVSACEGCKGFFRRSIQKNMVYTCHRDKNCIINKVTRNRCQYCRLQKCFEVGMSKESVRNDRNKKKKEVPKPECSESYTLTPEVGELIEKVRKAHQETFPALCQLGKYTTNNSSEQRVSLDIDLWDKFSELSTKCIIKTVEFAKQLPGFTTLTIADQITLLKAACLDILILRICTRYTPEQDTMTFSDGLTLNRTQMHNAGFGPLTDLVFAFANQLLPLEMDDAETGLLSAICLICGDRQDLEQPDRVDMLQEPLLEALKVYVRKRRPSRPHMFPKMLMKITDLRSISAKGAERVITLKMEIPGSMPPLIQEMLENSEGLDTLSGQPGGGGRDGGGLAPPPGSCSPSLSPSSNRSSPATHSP

As to `N#Cc1ccc(CC(=O)c2cccc(C(F)(F)F)c2)cc1`, the AC50 (commonly the midpoint of the concentration-response curve, whichever way the signal moves) in assay [1] is 188 µM (active); in [2], 158 µM (active); in assay [4], 13.5 µM (active); in assay [8], 31.4 µM (active). The outcome in assay [3], in assay [5], in assay [6], in [7] and in assay [9] was inactive.

Consider `CCc1ccc(O)c(OC)c1`, for which the molecule was classed as inactive in [1], in [2], in assay [3], in assay [4], in [5] and in [7]. Moreover, in assay [8], the molecule was called inactive.

`CCCCCCCCCC(=O)OC`: the molecule was classed as inactive in assay [1], in [2], in assay [3], in assay [4], in assay [10] and in [6]. Moreover, in [8], the AC50 is 57.1 µM (active).

For the molecule `COc1ccccc1N=Nc1c(S(=O)(=O)O)cc2cc(S(=O)(=O)O)cc(NC(C)=O)c2c1O`, the call in [1], in assay [2], in assay [3], in assay [4], in [5] and in assay [6] was inactive. In addition, the result in [11], in [8], in assay [12], in assay [9] and in [13] was inactive.

With `CCCCC1CCC(O)CC1` (centres undefined), the molecule was called inactive in assay [1], in assay [2], in [3], in assay [4], in assay [5] and in assay [7]. Moreover, the result in assay [11], in [8] and in assay [9] was inactive.

In the case of `COc1ccc(COC(C)=O)cc1`, the molecule was called inactive in [1], in [2], in [3], in assay [4], in assay [10] and in assay [6]. The molecule was classed as inactive in assay [7].

On to `Nc1c(S(=O)(=O)O)cc(Br)c2c1C(=O)c1ccccc1C2=O`, for which the molecule was called inactive in assay [1], in assay [2], in assay [3], in assay [10] and in assay [6]. Besides, the results for the AC50 in assay [4], in assay [8] and in assay [12] were 73.8 µM (active), 27.5 µM (active) and 40.2 µM (active), respectively.

For the molecule `c1ccc(CN(Cc2ccccc2)Cc2ccccc2)cc1`, the molecule was classed as inactive in assay [1], in [2], in assay [3], in [10], in [8] and in assay [12]. Also, in [9], the molecule was classed as inactive. In [4], the half-maximal activity concentration (AC50) is 100 µM (active).

For the molecule `Oc1ccc2cc(SSc3ccc4cc(O)ccc4c3)ccc2c1`, the half-maximal activity concentration (AC50) in [1] is 34.1 µM (active); in assay [4], 8.28 µM (active); in assay [10], 39.9 µM (active); in [8], 5.56 µM (active). Moreover, the outcome in assay [2], in assay [3], in [7] and in [12] was inactive.

`BrCc1cccc(Oc2ccccc2)c1`: the result in [1], in [2], in [3], in [10] and in assay [6] was inactive. In addition, the AC50 was 58.4 µM (active) in assay [4], 44.8 µM (active) in [8] and 43.3 µM (active) in assay [12].

Consider `CC(=O)C1(C)CC2=C(CCCC2(C)C)CC1C` (centres undefined), for which the AC50 in [1] was 187 µM (active); in [3] it was 121 µM (active); in [4], 93.6 µM (active); in [5], 144 µM (active); in assay [14], 7.62 µM (active); in [15] it was 8.27 µM (active). In addition, the concentration at half-maximal activity (AC50) was 11 µM (active) in assay [16]; 9.74 µM (active) in [17]; 12.8 µM (active) in assay [18]; 6.69 µM (active) in assay [19]; 100 µM (active) in assay [8]; 9.83 µM (active) in assay [12]. Moreover, the molecule was classed as inactive in assay [2].

Regarding `O=C(c1ccccc1)C(O)c1ccccc1` (centres undefined), the molecule was classed as inactive in [1], in assay [2], in assay [3], in assay [4], in assay [10] and in [7]. Moreover, the result in [8] and in assay [13] was inactive.

`CC1CCC(C(C)C)C(O)C1` (centres undefined): the outcome in assay [1], in assay [2], in [3], in [4], in assay [10] and in assay [7] was inactive. The outcome in [11], in [20], in assay [8], in assay [12] and in assay [9] was inactive.

These data come from PubChem BioAssay (EPA / NIEHS).
